Screening data deposited in PubChem by National Center for Advancing Translational Sciences (NCATS).
Only some compounds are listed: those with a hit (about 9.3% of all), similar ones and a draw of the others.
Sm TGR block: inhibitors of Schistosoma mansoni thioredoxin glutathione reductase; Q962Y6; purified TGR, DTNB reduction, TNB absorbance 405 nm; Potency, µM (highest dose often 114 µM), usual class: inhibitors; hit rate 3% among 360,000; AID 485364; further: nearly all actives have a fitted effect of over 60% in size
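TGR 20 nM + NADPH 100 uM (dispensed conc.), cpd preinc 15 min RT; start with NADPH (500 uM addition) then DTNB (15 mM addition). Kinetic TNB absorbance, 405 nm filter. Four-parameter Hill fit across titration.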
HCV inhibitor: HCV inhibition; Huh7.5.1 HCVcc-Cre infection, luciferase reporter, 44 h; Potency, µM (doses to about 41.8 µM), actives largely listed as inhibitors; hit rate 3.4% among 340,000
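HCVcc-Cre virus at an moi near 0.5 was added right after compound to cells cultured 4 h from seeding (1,000 cells/well). Luciferase activity was determined 44 h later, 15 min after substrate addition at RT.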
Vaccinia Venus: inhibitors of vaccinia virus (Venus reporter); Vaccinia virus Venus reporter expression, fluorescence; Potency, µM (top dose mostly 36.5 µM), usual class: inhibitors; hit rate 0.46% among 330,000; AID 720580; calls by dose curve; tested in A549 cells; further: nearly all actives have a fitted effect of over 30% in size
VACV mCherry inh: vaccinia inhibition (mCherry reporter); hit rate 0.63% among 310,000; Potency, µM (series often up to 36.5 µM), usual class: inhibitors; Vaccinia virus mCherry reporter infection, fluorescence; calls by dose curve; tested in A549 cells; further: nearly all actives have a fitted effect of over 35% in size
HCMV antiviral: inhibitors of human cytomegalovirus; HFF cells, HCMV-luciferase reporter, 72 h; active compounds read low; activity change, negative = inhibition, % at 57.5 µM; hit rate 4.5% among 410,000; in the data active means activity change below about -60%; inconclusive means no clear call, values can overlap the other calls; inactive means above about -39%
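Inhibition of viral replication was scored as loss of reporter luminescence in HFFs infected with HCMV-luciferase (MOI 1 PFU/cell) for 72 h; compounds tested at 2 doses, normalized to buffer and Salinomycin controls.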
FMDV inh: blocks foot and mouth disease virus | hit rate 1.2% among 410,000 | FMDV antiviral cell-based qHTS | Potency, µM (highest dose often 57.9 µM), actives largely listed as inhibitors; calls by dose curve; tested in HEK293T cells; further: read-out not given here; nearly all actives have a fitted effect of over 45% in size
Large screens that a line does not name were inactive; ! = repeats disagree. Unless noted, the call rests on the fitted dose curve; in most records, active means well fitted curve in the direction sought with a large enough effect; inconclusive means small, poorly fitted or top-dose-only effect, or another doubt; inactive means no such curve, though single readings can be large; an effect the other way counts as inactive or inconclusive.

COC(=O)c1[nH]c2ccccc2c1NC(=O)CN1CCN(c2cccc(Cl)c2)CC1	HCV inhibitor inconclusive, HCMV antiviral inconclusive, FMDV inh 14µM (no result: VACV mCherry inh)
O=C(c1cc2sccc2n1Cc1ccccc1)N1CCN(c2nc3ccccc3s2)CC1	HCV inhibitor 4.47µM, Vaccinia Venus inconclusive, VACV mCherry inh inconclusive, HCMV antiviral inconclusive, FMDV inh inconclusive
COc1ccc(N2CCN(C(=O)c3[nH]c(C(F)(F)F)nc3-c3ccccc3)CC2)cc1	none (no result: Sm TGR block, HCV inhibitor)
CC1(Cc2ccccc2OC(F)(F)F)C(=O)Nc2ccc(OC(F)(F)F)cc21 (configuration not stated)	HCMV antiviral -76, FMDV inh inconclusive (no result: Sm TGR block, HCV inhibitor)
Cc1ccccc1NC(=S)Nc1ccc(Br)cc1	none
COc1ccc(-c2nc(CS(=O)CC(=O)NCc3ccc(Cl)cc3)c(C)o2)cc1OC (configuration not stated)	Sm TGR block 45µM, HCV inhibitor inconclusive
COc1ccccc1N(CC(=O)N/N=C/c1c(O)ccc2ccccc12)S(C)(=O)=O	HCV inhibitor inconclusive, Vaccinia Venus inconclusive, VACV mCherry inh 11µM
CN(Cc1cccs1)c1nc(-c2cccnc2)nc2ccccc12	HCV inhibitor inconclusive, FMDV inh 31.6µM
Cc1cc(NC(=O)CSc2sc3c(O)cc(=O)[nH]c3c2C#N)ccc1Br	Sm TGR block inconclusive
COC(=O)c1[nH]c(C)c(/C(O)=C2\C(=O)C(=O)N(CCN(C)C)C2c2ccc(C)o2)c1C (configuration not stated)	Sm TGR block 31.6µM (no result: VACV mCherry inh)
CCn1c(CN2CCN(c3ccc(OC)cc3)CC2)nc2cc(S(=O)(=O)N(C)C)ccc21	HCV inhibitor inconclusive, VACV mCherry inh inconclusive
CN1CCC(N(C)S(=O)(=O)c2ccc(NC(=O)COc3ccc(Cl)cc3)cc2)CC1	HCV inhibitor 13µM (no result: Vaccinia Venus, VACV mCherry inh)
CCOc1ccc(Oc2ccccc2NC(=O)CSCC(=O)Nc2cc(C)on2)cc1	HCV inhibitor 8.9µM, HCMV antiviral inconclusive, FMDV inh inconclusive
O=C1c2ccccc2-c2cccnc21	HCMV antiviral -104 (no result: Vaccinia Venus, VACV mCherry inh)
CSc1nc(NCc2ccco2)c2ccccc2n1	Vaccinia Venus inconclusive, HCMV antiviral inconclusive, FMDV inh inconclusive
O=C(CSc1nc(=O)n(Cc2ccccn2)c2c1CCC2)Nc1ccccc1	none (no result: HCV inhibitor)
COc1c(C(CC(C)C)OC(C)=O)ccc2c1C(=O)OCc1cc(C)cc(O)c1O2 (configuration not stated)	HCV inhibitor 2.5µM, FMDV inh inconclusive
COc1ccc(NC(=O)COC(=O)c2ccc(-n3cnnn3)cc2)cc1Cl	HCV inhibitor inconclusive
COCCNC(=S)N(CCc1c(C)[nH]c2ccc(F)cc12)Cc1cccs1	HCV inhibitor inconclusive, HCMV antiviral inconclusive (no result: Vaccinia Venus, VACV mCherry inh)
C(=N\Nc1nc(-c2ccccc2)cs1)/c1cccs1	HCV inhibitor 10µM
CCC(CC)C(=O)Nc1ccc2nc(SCC(=O)N3CCc4ccccc43)sc2c1	FMDV inh inconclusive (no result: HCV inhibitor)
CC(C)(C)c1ccc(C(=O)NC(=S)NCc2ccco2)cc1	Sm TGR block inconclusive (no result: Vaccinia Venus, VACV mCherry inh)
CCn1cc(/C=C(\NC(=O)c2ccc(OC)c(OC)c2)C(=O)NCCCn2ccnc2)c2ccccc21	none (no result: HCV inhibitor)
CN1CCN(c2ccc([N+](=O)[O-])c(-n3nc(-c4ccccc4)c4ccccc4c3=O)c2)CC1	HCV inhibitor 4.5µM, Vaccinia Venus inconclusive, VACV mCherry inh inconclusive
CCc1cc2c(=O)c(-c3ccc4c(c3)OCCO4)c(C)oc2cc1OS(C)(=O)=O	HCV inhibitor inconclusive, Vaccinia Venus inconclusive, VACV mCherry inh inconclusive, HCMV antiviral -63.2, FMDV inh inconclusive
Cn1c(Sc2ccc(Cl)cc2)c(C=O)c2ccccc21	HCV inhibitor 10µM, HCMV antiviral inconclusive, FMDV inh inconclusive (no result: VACV mCherry inh)
CCOC(=O)N1CCN(C(=O)CSCC(=O)Nc2nc(-c3ccc(-c4ccccc4)cc3)cs2)CC1	HCV inhibitor 5.6µM, Vaccinia Venus inconclusive, VACV mCherry inh inconclusive, HCMV antiviral -77, FMDV inh inconclusive
Cc1cc2nc(-c3ccccc3)cc(=O)n2[nH]1	none
O=C(CSc1ncccn1)N1CCc2ccccc2C1	none
CC(/C=C/c1ccccc1)=N\NC(N)=S	HCV inhibitor 16µM, Vaccinia Venus inconclusive, VACV mCherry inh 4µM
CCOC(=O)N1CCC(Nc2c(N3CCN(c4cc(Cl)ccc4C)CC3)c(=O)c2=O)CC1	HCV inhibitor 10µM, HCMV antiviral inconclusive
COC(=O)c1cccc(CN2C(=O)C(C)Sc3cc(Cl)ccc32)c1 (configuration not stated)	none (no result: Sm TGR block, HCV inhibitor)
COc1cc(/C=C/C(=O)c2ccc(O)cc2)ccc1OCC#N	HCV inhibitor inconclusive, Vaccinia Venus 13µM, VACV mCherry inh 13µM, HCMV antiviral -98, FMDV inh 28µM
Cc1cc(C(=O)N/N=C/c2cc(N=Nc3ccccc3)ccc2O)n[nH]1	HCV inhibitor 22.4µM, Vaccinia Venus inconclusive, VACV mCherry inh inconclusive (no result: HCMV antiviral)
O=C(CSc1nnc(CNC(=O)c2c(F)cccc2F)o1)NCc1ccc(F)cc1	Sm TGR block 28µM (no result: Vaccinia Venus, VACV mCherry inh)
Cc1ccccc1S(=O)(=O)Cc1ccc(C(=O)N2CCN(c3cccc(Cl)c3)CC2)o1	none (no result: HCV inhibitor)
CCc1cc(C(=O)OC)c(NC(=O)CCCC(=O)O)s1	none (no result: VACV mCherry inh)
COc1ccc(N2C(=O)CC(N3CCN(c4ccc(S(=O)(=O)N5CCCC5)cc4)CC3)C2=O)cc1 (configuration not stated)	Sm TGR block inconclusive, FMDV inh inconclusive (no result: VACV mCherry inh)
CC1(Cc2ccc(OC(F)(F)F)cc2)C(=O)Nc2ccc(S(=O)(=O)NC3CCCCC3)cc21 (configuration not stated)	Vaccinia Venus inconclusive, VACV mCherry inh inconclusive, HCMV antiviral -99 (no result: Sm TGR block, HCV inhibitor)
O=C(c1ccco1)N1CCC[C@@]2(CCN(c3ccncc3)C2)C1	none (no result: Sm TGR block, HCV inhibitor, Vaccinia Venus, VACV mCherry inh, HCMV antiviral)
Cc1ccc(C)c(Cn2c3ccccc3c3cnn(CC(=O)NCc4ccccc4)c(=O)c32)c1	none (no result: HCV inhibitor)
COc1cccc(-c2nnc(SCc3nc4ccccc4[nH]3)n2N)c1	none
CCOc1ccc(NC(=O)CN(C)C(=O)C2CC(=O)N(CCc3ccccc3)C2)cc1OCC (configuration not stated)	none
Cc1ccccc1-c1nc(CS(=O)CC(=O)NCc2ccccc2)c(C)o1 (configuration not stated)	Sm TGR block 22.4µM, VACV mCherry inh inconclusive
C#CCOCCOCCOCCNc1nc(N2CCN(C(=O)CCCCCCCCCCNC(=O)Cn3cc(C[C@@H](C)O)nn3)CC2)nc(N2CCN(C(=O)CCCCCCCCCCNC(=O)[C@H](CCCCN)n3cc(C[C@@H](C)CC)nn3)CC2)n1	HCV inhibitor inconclusive, Vaccinia Venus 10µM, VACV mCherry inh inconclusive, FMDV inh inconclusive (no result: HCMV antiviral)
Nc1nc(-c2ccccn2)nc(N)c1Cc1ccccc1F	HCV inhibitor inconclusive, HCMV antiviral -102.0
CCOC(=O)c1c(NC(=O)C2=C(C)NC(=S)NC2c2ccc(F)cc2F)sc(C)c1C (configuration not stated)	HCV inhibitor inconclusive, HCMV antiviral inconclusive
CCOC(=O)c1cc(-c2ccc(C)cc2)n(CCCC(=O)Nc2cc(C)ccc2C)c1	VACV mCherry inh inconclusive, HCMV antiviral active (no result: HCV inhibitor)
COC(=O)c1sc2nc(N3CCCCC3)c3c(c2c1N)CCCC3	HCV inhibitor 13µM, Vaccinia Venus inconclusive
CCC(C)Sc1cccc(-c2nc3ccc(C)cn3c2NC2CCCCC2)c1 (configuration not stated)	VACV mCherry inh inconclusive, HCMV antiviral inconclusive, FMDV inh inconclusive
O=C(c1cc2c(s1)-c1ccccc1S(=O)(=O)C2)N1CCN(Cc2ccccc2)CC1	HCV inhibitor 10µM, Vaccinia Venus inconclusive, VACV mCherry inh inconclusive, HCMV antiviral -73.8, FMDV inh 20µM
CC1CCCCN1C(=O)COC(=O)/C=C/c1ccc2ccccc2n1 (configuration not stated)	Vaccinia Venus inconclusive, VACV mCherry inh inconclusive, HCMV antiviral -84
